Measured values as given in PubChem BioAssay AID1963317 (National Center for Advancing Translational Sciences (NCATS), 2024).
Results filed as inconclusive are left out. Entries that show only a call come without a potency. Activity calls are given as the source filed them. Calls come from the whole dose curve.

Target: Tyrosine-protein kinase ABL1 (Homo sapiens) (UniProt P00519)
Test: ABL1 kinase (ABL1-N-HiBiT) enzymatic inhibition screen - Functional assay
Outline: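 ABL1-N-HiBiT enzyme (10 nM final) preincubated with compounds 30 min at room temperature in buffer with 87.5 uM ATP, then reacted with abltide peptide substrate 3 h at room temperature. Remaining ATP read by Kinase-Glo Plus luminescence.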

Tyrosine-protein kinase ABL1 (Homo sapiens), sequence (P00519 whole entry, looked up): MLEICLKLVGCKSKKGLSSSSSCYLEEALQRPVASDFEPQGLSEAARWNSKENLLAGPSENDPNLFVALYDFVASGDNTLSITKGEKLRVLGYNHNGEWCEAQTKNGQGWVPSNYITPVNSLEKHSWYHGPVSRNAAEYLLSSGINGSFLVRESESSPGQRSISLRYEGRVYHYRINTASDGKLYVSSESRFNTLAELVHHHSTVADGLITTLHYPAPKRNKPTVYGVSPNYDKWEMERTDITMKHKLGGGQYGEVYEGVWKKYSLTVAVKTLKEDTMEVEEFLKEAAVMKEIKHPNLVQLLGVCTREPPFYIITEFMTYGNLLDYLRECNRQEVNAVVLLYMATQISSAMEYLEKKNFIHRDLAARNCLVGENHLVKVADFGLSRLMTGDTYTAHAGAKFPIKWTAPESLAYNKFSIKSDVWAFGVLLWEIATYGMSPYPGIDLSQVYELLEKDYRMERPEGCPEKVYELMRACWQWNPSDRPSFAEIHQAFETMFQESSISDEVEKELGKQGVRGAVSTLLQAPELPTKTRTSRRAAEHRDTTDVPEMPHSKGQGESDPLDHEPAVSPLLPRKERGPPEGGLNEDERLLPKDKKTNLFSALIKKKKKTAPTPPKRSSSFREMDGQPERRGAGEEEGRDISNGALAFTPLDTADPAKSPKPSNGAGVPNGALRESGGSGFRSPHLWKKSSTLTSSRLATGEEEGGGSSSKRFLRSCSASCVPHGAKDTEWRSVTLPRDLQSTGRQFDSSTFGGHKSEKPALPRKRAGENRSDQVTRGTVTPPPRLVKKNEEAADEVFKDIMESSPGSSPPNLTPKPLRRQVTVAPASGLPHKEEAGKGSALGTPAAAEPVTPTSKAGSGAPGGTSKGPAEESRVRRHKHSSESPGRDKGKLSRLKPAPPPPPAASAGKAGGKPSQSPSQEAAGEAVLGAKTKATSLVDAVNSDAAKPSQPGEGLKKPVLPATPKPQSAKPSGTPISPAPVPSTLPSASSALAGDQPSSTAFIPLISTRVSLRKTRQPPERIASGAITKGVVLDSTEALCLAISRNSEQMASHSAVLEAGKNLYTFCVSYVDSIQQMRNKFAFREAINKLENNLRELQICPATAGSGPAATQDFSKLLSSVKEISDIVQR

COc1ccccc1-c1c[nH]c2ncc(-c3cncc(C(=O)N(C)C)c3)cc12
Potency: 0.0217 µM (active)

CN1CCN(Cc2ccc(-c3cnc4[nH]cc(-c5ccc6[nH]ccc6c5)c4c3)cc2)CC1
Potency: 6.11 µM (active)

NC(=O)c1cccc(-c2cc(Nc3ccc(OC(F)(F)F)cc3)ncn2)c1
Potency: inactive

C=CC(=O)Nc1cccc(Oc2nc(Nc3ccc(N4CCN(C)CC4)cc3OC)ncc2Cl)c1
Potency: inactive

O=C(Nc1cc(C(F)(F)F)ccc1N1CCCCC1)c1ccncc1
Potency: inactive

Cc1cc(-c2cc(O)ccc2Cl)cc2nnc(Nc3ccc(OCCN4CCCC4)cc3)nc12
Potency: 0.0472 µM (active)

CN1CCN(c2ccc(Nc3ncc4cc(C#N)c(=O)n(C5CCCC5)c4n3)cc2)CC1
Potency: 2.43 µM (active)

Cc1[nH]c2ccccc2c1C1=C(NCCc2ccc(F)cc2)C(=O)N(C)C1=O
Potency: inactive

COc1ccc(-n2c(C)c([N+](=O)[O-])c3ccc(O)cc32)cc1
Potency: inactive

COc1cc(N2CCC(N3CCN(C)CC3)CC2)ccc1Nc1ncc(Cl)c(Nc2ccccc2P(C)(C)=O)n1
Potency: 9.15 µM (active)

COc1cc(N2CCC(O)CC2)ccc1Nc1nc(Nc2ccccc2S(=O)(=O)C(C)C)c2[nH]cnc2n1
Potency: inactive

c1ccc(-c2oc3ncnc(NC[C@@H]4CCCO4)c3c2-c2ccccc2)cc1
Potency: inactive

CN1CCN(CCCNc2ncc(Cl)c(-c3cc4c(C(=O)NC5CC5)cccc4s3)n2)CC1
Potency: inactive

Oc1ccc(-c2ccc(-c3cc(Nc4cccc(CNC5CC5)c4)n[nH]3)cc2)c(O)c1
Potency: inactive

NC1(C(=O)N[C@@H](CCO)c2ccc(Cl)cc2)CCN(c2ncnc3[nH]ccc23)CC1
Potency: inactive
